Here are results for 39 compounds from PubChem BioAssay (NCI).

The structures appear in SMILES notation. This is part of a sample that, as a whole, favours compounds with a hit. Of some 79,000 tested, about 15% had one in any assay. A number with no mark means an inactive call. The source made the active and inactive calls. No stated cut-off is given here; in the data, active means growth inhibition above about 70%; inactive means the rest.

A short description of the first experiment: NCI Yeast Anticancer Drug Screen. Data for the wt1 strain (AID 149).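 Further: 0% = growth of vehicle-treated wt1 cultures.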 The following applies: S. cerevisiae wt1 strain (SPY 50644) growth inhibition; at 33.0 µM; hits give high values. The method in brief:
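Using yeast strain wt1, compound-induced growth inhibition was determined against vehicle-treated cultures.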
As for `C/C(=N\NC(=S)SCc1ccccc1)c1ccccn1`, the growth inhibition is 95% (active).
Regarding `CC[C@@]1(O)C(=O)OCc2c1cc1n(c2=O)Cc2cc3c(N)cccc3nc2-1`, the growth inhibition was 8%.
On to `CN(C)c1ccc(Sc2ccc3nc(N)nc(N)c3c2)cc1`, for which the growth inhibition is -7%.
On the same count and under the same terms, the result for `CC(=O)OCCOCNC(=S)N/N=C(\C)c1cnccn1` reads 28%; that for `COc1ccc(C2c3cc4c(cc3OC(C)(O)C2C)OCO4)c(OC)c1` (stereo not drawn), -2%; that for `COc1cc(C2SCC(=O)N2c2ccc(-c3ccc(-n4c(-c5ccccc5)nc5ccccc5c4=O)cc3)cc2)cc(OC)c1OC` (stereo not drawn), -2%.
Same read-out and setting: the result for `COc1ccc(Br)c(C(=O)Sc2nnnn2-c2cccc(Cl)c2)c1` reads 33%.
Same read-out and setting: the result for `O=C(NNc1ccnc2cc(Cl)ccc12)/C(=C\c1ccccc1Cl)NC(=O)c1ccccc1` reads 21%; that for `CSC(=S)Nc1cccc(C)n1`, -15%; that for `O=C(/C=C\c1ccc(Cl)cc1Cl)c1cccs1`, -6%.
Regarding `COc1ccc(-c2cn(-c3ccc(I)cc3)c3ncnc(N)c23)cc1`, the growth inhibition was -11%.
On the same count and under the same terms, the result for `CN(C)c1ccc(C(C#N)=C(C#N)C#N)cc1` reads -4%; that for `COc1cc(/C=C2\CCc3ccccc3C2=O)cc(OC)c1OC`, 11%.
Still for that read-out and setting: the value for `CC(C)/C(Cl)=N\OC(=O)Nc1cccc(Cl)c1` was -2%.
As for `CC1(C)[C@@H]2CC[C@]1(C)[C@H](OC(=O)CSC#N)C2`, the growth inhibition is 61%.
For `NNC(=O)CCc1ccc2ccc3ccccc3c2c1`, the growth inhibition was 3%.
In the case of `COc1ccc(/C(C)=N/OC(=O)c2c(-c3ccccc3Cl)noc2C)cc1CN1CCOCC1`, the growth inhibition is -7%.
Take `C=CC(C)(O)CCC1C(=C)C(O)CC2C(C)(C)CCCC12C` (stereo not drawn): the growth inhibition is -11%.
Same read-out and setting: the value for `S=C(Nc1ccc(Cl)c(Cl)c1)SCc1ccc2c(c1)OCO2` was 99% (active); that for `COc1cc(C2C3=C(COC3=O)Oc3cc4c(cc32)OCO4)ccc1O` (stereo not drawn) was -5%; that for `S=C(Nc1ccc(Cl)cc1)SC1CCCCC1` was 98% (active).
With `Nc1nc(-c2cccnc2)cc(-c2cc(-c3cccnc3)nc(N)n2)n1`, the growth inhibition was -2%.
As to `COC1=CC(=O)C2C(C1=O)C(c1ccc(Cl)cc1)[C@@H]2C` (stereo partly drawn), the growth inhibition is 99% (active).
`c1ccc(-c2nc3cccnc3s2)cc1`: the growth inhibition is -2%.
For `O=[N+]([O-])c1cc(CCl)ccc1CCl`, the growth inhibition is 93% (active).
In the case of `COc1ccc(/C=C2\SC(=S)N(/C=C/c3nc4ccccc4[nH]c3=O)C2=O)cc1OC`, the growth inhibition is 40%.
As for `CCCN(CCC)CC(O)c1cc(-c2ccc(Cl)cc2)nc2c(C)c(Cl)ccc12` (stereo not drawn), the growth inhibition is 98% (active).
As for `O=C(Nc1ccccc1)OCCc1ccc(Cl)c(Cl)c1`, the growth inhibition is 16%.
Take `CC(O)C(O)C(O)C(/C=N\Nc1ccccc1)=N/Nc1ccccc1` (stereo not drawn): the growth inhibition was 8%.
On the same count and under the same terms, the result for `C#CCCCc1ccccc1` reads -9%.
On the same count and under the same terms, the result for `CC(=O)Cc1ccc[cH-]1.[Fe+2].c1cc[cH-]c1` reads 10%; that for `Cc1cc(I)ccc1N`, 86% (active).
Same read-out and setting: the result for `FC(F)(F)c1cc(NC(=S)N2c3ccccc3-n3cccc3C2c2cccnc2)cc(C(F)(F)F)c1` (stereo not drawn) reads -6%; that for `CC(C)(CN1CCCCC1)C(=O)CC(SCCS(=O)(=O)O)c1ccc(Br)cc1` (stereo not drawn), 11%.
For `C[Si](C)(C)CNC(=O)OCc1ccccc1`, the growth inhibition is -4%.
With `CC(C(=O)N1C(=O)N(C(=O)[C@H](C)C(O)c2ccccc2)[C@H](c2ccccc2)[C@H]1c1ccccc1)[C@@H](O)c1ccccc1` (stereo partly drawn), the growth inhibition was 17%.
The same measure, in the same setting: the value for `Oc1cccc2c(Cl)ccnc12` was 97% (active).
On to `O=C1C=CC(=C(c2ccccc2)c2ccccc2)c2ccccc21`, for which the growth inhibition was 2%.
Still for that read-out and setting: the result for `S=C(S)NN1CCOCC1` reads 51%.

Staying with this experiment, now noted: S. cerevisiae wt1 strain (SPY 50644) growth inhibition; at 100.0 µM; hits give high values.
For the compound `C/C(=N\NC(=S)SCc1ccccc1)c1ccccn1`, the growth inhibition is 94% (active).
The same measure, in the same setting: the value for `CC[C@@]1(O)C(=O)OCc2c1cc1n(c2=O)Cc2cc3c(N)cccc3nc2-1` was -1%.
On to `CN(C)c1ccc(Sc2ccc3nc(N)nc(N)c3c2)cc1`, for which the growth inhibition was -5%.
On the same count and under the same terms, the value for `CC(=O)OCCOCNC(=S)N/N=C(\C)c1cnccn1` was 69%.
Still for that read-out and setting: the value for `COc1ccc(C2c3cc4c(cc3OC(C)(O)C2C)OCO4)c(OC)c1` (stereo not drawn) was 83% (active); that for `COc1cc(C2SCC(=O)N2c2ccc(-c3ccc(-n4c(-c5ccccc5)nc5ccccc5c4=O)cc3)cc2)cc(OC)c1OC` (stereo not drawn) was -8%.
The same measure, in the same setting: the result for `COc1ccc(Br)c(C(=O)Sc2nnnn2-c2cccc(Cl)c2)c1` reads 93% (active); that for `O=C(NNc1ccnc2cc(Cl)ccc12)/C(=C\c1ccccc1Cl)NC(=O)c1ccccc1`, 28%; that for `CSC(=S)Nc1cccc(C)n1`, 3%.
With `O=C(/C=C\c1ccc(Cl)cc1Cl)c1cccs1`, the growth inhibition is -7%.
As to `COc1ccc(-c2cn(-c3ccc(I)cc3)c3ncnc(N)c23)cc1`, the growth inhibition is -2%.
Still for that read-out and setting: the value for `CN(C)c1ccc(C(C#N)=C(C#N)C#N)cc1` was 12%.
For `COc1cc(/C=C2\CCc3ccccc3C2=O)cc(OC)c1OC`, the growth inhibition was 76% (active).
`CC(C)/C(Cl)=N\OC(=O)Nc1cccc(Cl)c1`: the growth inhibition is 1%.
Consider `CC1(C)[C@@H]2CC[C@]1(C)[C@H](OC(=O)CSC#N)C2`, for which the growth inhibition is 96% (active).
As to `NNC(=O)CCc1ccc2ccc3ccccc3c2c1`, the growth inhibition is 18%.
`COc1ccc(/C(C)=N/OC(=O)c2c(-c3ccccc3Cl)noc2C)cc1CN1CCOCC1`: the growth inhibition is 39%.
On to `C=CC(C)(O)CCC1C(=C)C(O)CC2C(C)(C)CCCC12C` (stereo not drawn), for which the growth inhibition was 69%.
With `S=C(Nc1ccc(Cl)c(Cl)c1)SCc1ccc2c(c1)OCO2`, the growth inhibition is 96% (active).
As to `COc1cc(C2C3=C(COC3=O)Oc3cc4c(cc32)OCO4)ccc1O` (stereo not drawn), the growth inhibition is 31%.
`S=C(Nc1ccc(Cl)cc1)SC1CCCCC1`: the growth inhibition was 98% (active).
The same measure, in the same setting: the result for `Nc1nc(-c2cccnc2)cc(-c2cc(-c3cccnc3)nc(N)n2)n1` reads -2%; that for `COC1=CC(=O)C2C(C1=O)C(c1ccc(Cl)cc1)[C@@H]2C` (stereo partly drawn), 99% (active).
Turning to `c1ccc(-c2nc3cccnc3s2)cc1`, the growth inhibition is 0%.
Still for that read-out and setting: the value for `O=[N+]([O-])c1cc(CCl)ccc1CCl` was 97% (active).
On the same count and under the same terms, the result for `COc1ccc(/C=C2\SC(=S)N(/C=C/c3nc4ccccc4[nH]c3=O)C2=O)cc1OC` reads 90% (active).
Regarding `CCCN(CCC)CC(O)c1cc(-c2ccc(Cl)cc2)nc2c(C)c(Cl)ccc12` (stereo not drawn), the growth inhibition is 97% (active).
Same read-out and setting: the value for `O=C(Nc1ccccc1)OCCc1ccc(Cl)c(Cl)c1` was 8%.
Still for that read-out and setting: the value for `CC(O)C(O)C(O)C(/C=N\Nc1ccccc1)=N/Nc1ccccc1` (stereo not drawn) was 96% (active); that for `C#CCCCc1ccccc1` was 57%; that for `CC(=O)Cc1ccc[cH-]1.[Fe+2].c1cc[cH-]c1` was 7%.
Same read-out and setting: the value for `Cc1cc(I)ccc1N` was 91% (active); that for `FC(F)(F)c1cc(NC(=S)N2c3ccccc3-n3cccc3C2c2cccnc2)cc(C(F)(F)F)c1` (stereo not drawn) was -9%.
For `CC(C)(CN1CCCCC1)C(=O)CC(SCCS(=O)(=O)O)c1ccc(Br)cc1` (stereo not drawn), the growth inhibition was 24%.
Still for that read-out and setting: the value for `C[Si](C)(C)CNC(=O)OCc1ccccc1` was -3%; that for `CC(C(=O)N1C(=O)N(C(=O)[C@H](C)C(O)c2ccccc2)[C@H](c2ccccc2)[C@H]1c1ccccc1)[C@@H](O)c1ccccc1` (stereo partly drawn) was 36%; that for `Oc1cccc2c(Cl)ccnc12` was 99% (active).
On to `O=C1C=CC(=C(c2ccccc2)c2ccccc2)c2ccccc21`, for which the growth inhibition was 4%.
For the compound `S=C(S)NN1CCOCC1`, the growth inhibition is 60%.
